Where “and” joins values, the source holds several entries; their conditions need not be identical. Identical values can stand only once. Inconclusive results are not listed. Entries that show only a call come without a potency. Calls of active or inactive are those of the source. Unless noted, calls come from the whole dose curve; as a rule, active = well fitted curve in the direction sought with a large enough effect in the repeat runs; inconclusive = weak or mixed curves; inactive = no such curve, though single readings can be large; an effect the other way counts as inactive or inconclusive.
Legend:
[1] = qHTS assay to identify small molecule agonists of the sonic hedgehog signaling (Shh) pathway (AID 1259368; calls by dose curve;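 note: NIH/3T3-derived 3T3Gli1-Luc cells carrying a stable Gli1-driven firefly luciferase reporter; series mostly up to about 92 µM; nearly all actives have a fitted effect of over 15% in size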)
In short: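 Quantitative high-throughput format using a Gli1-driven firefly luciferase reporter line derived from NIH/3T3 cells. After a 24 hr compound treatment at 37 C and 5% CO2, luminescence reported Gli1 response element activity.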

[2] = target: Estrogen receptor beta (Homo sapiens) (UniProt Q92731); test: qHTS assay to identify small molecule agonists of the estrogen receptor beta (ER-beta) signaling pathway (AID 1259377; active = well fitted activation curve with a large enough effect in the signal ratio in the repeat runs, not every such curve was filed as active; the % refers to the signal ratio)
Chain of Estrogen receptor beta (Homo sapiens) (Q92731 whole entry, looked up): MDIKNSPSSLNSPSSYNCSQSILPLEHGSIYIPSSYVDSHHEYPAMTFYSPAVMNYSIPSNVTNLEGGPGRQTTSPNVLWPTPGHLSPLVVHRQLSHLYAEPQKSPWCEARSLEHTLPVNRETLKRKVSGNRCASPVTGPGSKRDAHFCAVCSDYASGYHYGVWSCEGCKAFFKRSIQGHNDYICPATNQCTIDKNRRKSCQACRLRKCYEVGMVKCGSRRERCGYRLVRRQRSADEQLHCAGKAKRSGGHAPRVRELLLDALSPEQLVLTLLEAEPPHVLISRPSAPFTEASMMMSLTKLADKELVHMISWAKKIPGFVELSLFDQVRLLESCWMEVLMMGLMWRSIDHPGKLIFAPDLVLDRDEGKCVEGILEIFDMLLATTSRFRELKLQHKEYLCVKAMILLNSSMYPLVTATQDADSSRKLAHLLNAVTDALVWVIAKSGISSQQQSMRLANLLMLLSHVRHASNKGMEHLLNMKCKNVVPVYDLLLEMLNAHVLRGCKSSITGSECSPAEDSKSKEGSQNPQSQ
In short: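 Ratiometric beta-lactamase FRET read-out came after 2 h substrate loading at room temperature. It followed 16 h compound treatment at 37C of GripTite HEK293T cells carrying a UAS-bla reporter, plated in 2% charcoal-stripped FBS medium.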

[3] = target: Estrogen receptor beta (Homo sapiens) (UniProt Q92731); test: qHTS assay to identify small molecule antagonists of the estrogen receptor beta (ER-beta) signaling pathway (AID 1259378; active = well fitted inhibition curve with a large enough effect in the signal ratio in the repeat runs, not every such curve was filed as active; the % refers to the signal ratio; note: potency is the fitted concentration of half-maximal effect)
In short: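 ER-beta-UAS-bla HEK293T (GripTite) cells in 2% charcoal-stripped FBS medium were preincubated 6 hr at 37C, dosed with compound, then stimulated with 1 nM E2 (final) for 16 hr; beta-lactamase reporter read by B/G FRET fluorescence after 2 hr substrate loading.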

[4] = qHTS assay to identify small molecule agonists of the androgen receptor (AR) signaling pathway in the presence of an antagonist - cell viability counter screen (AID 1259379); note: nearly all actives have a fitted effect of over 25% in size; note: potency is the fitted concentration of half-maximal effect
In short: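 Nilutamide-containing (3.0uM final) MDA-kb2 cultures, 3,000 cells/well, were treated with compounds across 15 concentrations. After 16 hr at 37C with no CO2, cell viability was determined by CellTiter-Fluor fluorescence in the luciferase assay wells.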

[5] = qHTS assay to identify small molecule agonists of the estrogen receptor beta (ER-beta) signaling pathway - cell viability counter screen (AID 1259380); note: nearly all actives have a fitted effect of over 30% in size; note: potency is the fitted concentration of half-maximal effect
In short: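 Steps: plate ER-beta-UAS-bla HEK293T cells, rest 6 hr; add compounds in DMSO; incubate 16 hr at 37C, 5% CO2; add FRET substrate 2 hr; add CellTiter-Glo, wait 30 min at room temperature; read luminescence.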

[6] = qHTS assay to identify small molecule antagonists of the estrogen receptor beta (ER-beta) signaling pathway - cell viability counter screen (AID 1259382); note: nearly all actives have a fitted effect of over 55% in size; note: potency is the fitted concentration of half-maximal effect
In short: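 Viability is scored by CellTiter-Glo luminescence (30 min, room temperature) in ER-beta-UAS-bla HEK293T wells already read for reporter fluorescence. Compound exposure lasts 16 hr at 37C alongside 1nM 17-beta-estradiol in charcoal-stripped serum medium.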

[7] = target: Estrogen receptor (Homo sapiens) (UniProt P03372); test: qHTS assay to identify small molecule agonists of the estrogen receptor alpha (ER-alpha) signaling pathway in the presence of an antagonist (AID 1259383; calls by dose curve; note: top concentration of the series differs between compounds; nearly all actives have a fitted effect of over 15% in size)
Chain of Estrogen receptor (Homo sapiens) (P03372 whole entry, looked up): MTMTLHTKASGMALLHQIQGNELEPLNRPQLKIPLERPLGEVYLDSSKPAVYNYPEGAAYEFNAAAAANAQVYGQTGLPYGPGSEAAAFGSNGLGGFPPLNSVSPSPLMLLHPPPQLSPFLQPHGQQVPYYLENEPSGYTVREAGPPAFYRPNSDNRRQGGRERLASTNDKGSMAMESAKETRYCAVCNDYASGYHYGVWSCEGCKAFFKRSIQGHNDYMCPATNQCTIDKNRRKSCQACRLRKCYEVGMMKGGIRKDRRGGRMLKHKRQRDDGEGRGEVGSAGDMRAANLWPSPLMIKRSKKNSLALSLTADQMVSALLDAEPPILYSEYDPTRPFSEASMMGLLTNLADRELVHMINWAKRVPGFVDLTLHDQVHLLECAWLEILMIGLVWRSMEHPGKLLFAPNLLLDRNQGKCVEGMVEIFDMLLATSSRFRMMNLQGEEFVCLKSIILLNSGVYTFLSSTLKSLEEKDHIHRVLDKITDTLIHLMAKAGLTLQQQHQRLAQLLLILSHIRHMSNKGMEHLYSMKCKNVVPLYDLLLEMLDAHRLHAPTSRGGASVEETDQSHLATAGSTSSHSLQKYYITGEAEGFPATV
In short: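 Readout was ERE-driven luciferase luminescence in VM7Luc4E2 cells, which express full-length ER-alpha endogenously. Compounds were tested at 15 concentrations for 22hr alongside 10.0nM ICI-182,780 (final concentration).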

[8] = qHTS assay to identify small molecule agonists or antagonists of the thyroid stimulating hormone receptor (TSHR) signaling pathway - wild type cell line counter screen (AID 1259384; calls by dose curve)
In short: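 Wild-type HEK293 cells were plated 18 h at 37 C/5% CO2, pin-dosed with compound plus Ro20-1724 medium, held 30 min at room temperature, then given cAMP-d2 and anti-cAMP-cryptate; fluorescence was read after 1 h. Fifteen concentrations, triplicate.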

[9] = target: Thyrotropin receptor (Homo sapiens) (UniProt P16473); test: qHTS assay to identify small molecule antagonists of the thyroid stimulating hormone receptor (TSHR) signaling pathway (AID 1259385; calls by dose curve; note: nearly all actives have a fitted effect of over 20% in size)
Chain of Thyrotropin receptor (Homo sapiens) (P16473 whole entry, looked up): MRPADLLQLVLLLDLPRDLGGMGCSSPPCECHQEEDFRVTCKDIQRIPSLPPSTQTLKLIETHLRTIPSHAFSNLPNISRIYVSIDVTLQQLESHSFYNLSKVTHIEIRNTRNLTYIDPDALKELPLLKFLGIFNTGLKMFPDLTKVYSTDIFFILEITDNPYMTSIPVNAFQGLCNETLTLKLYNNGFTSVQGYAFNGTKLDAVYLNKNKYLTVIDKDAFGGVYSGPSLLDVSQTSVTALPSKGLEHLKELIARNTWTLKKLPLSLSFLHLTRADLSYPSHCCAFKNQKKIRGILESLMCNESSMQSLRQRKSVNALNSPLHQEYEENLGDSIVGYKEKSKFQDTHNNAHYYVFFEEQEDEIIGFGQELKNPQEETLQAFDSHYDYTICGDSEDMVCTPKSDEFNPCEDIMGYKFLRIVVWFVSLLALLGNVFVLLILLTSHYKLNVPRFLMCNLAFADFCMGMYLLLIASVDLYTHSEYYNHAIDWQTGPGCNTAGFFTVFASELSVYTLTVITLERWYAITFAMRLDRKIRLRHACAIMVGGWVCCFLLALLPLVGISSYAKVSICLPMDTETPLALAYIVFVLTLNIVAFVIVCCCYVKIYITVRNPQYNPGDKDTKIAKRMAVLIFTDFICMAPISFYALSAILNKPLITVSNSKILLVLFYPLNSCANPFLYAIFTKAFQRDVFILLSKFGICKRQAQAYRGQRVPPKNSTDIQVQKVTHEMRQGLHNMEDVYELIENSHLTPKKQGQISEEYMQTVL
In short: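 TSHR-HEK293 cells were plated and held 18 h at 37C/5% CO2, then given compound plus Ro20-1724 and stimulated with TSH at 1.5 ng/mL final. After 30 min at room temperature, cAMP was detected with cAMP-d2/anti-cAMP-cryptate (1 h) by fluorescence.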

[10] = target: Progesterone receptor (Homo sapiens) (UniProt P06401); test: qHTS assay to identify small molecule agonists of the progesterone receptor (PR) signaling pathway (AID 1346784; calls by dose curve; note: nearly all actives have a fitted effect of over 30% in size)
Chain of Progesterone receptor (Homo sapiens) (P06401 whole entry, looked up): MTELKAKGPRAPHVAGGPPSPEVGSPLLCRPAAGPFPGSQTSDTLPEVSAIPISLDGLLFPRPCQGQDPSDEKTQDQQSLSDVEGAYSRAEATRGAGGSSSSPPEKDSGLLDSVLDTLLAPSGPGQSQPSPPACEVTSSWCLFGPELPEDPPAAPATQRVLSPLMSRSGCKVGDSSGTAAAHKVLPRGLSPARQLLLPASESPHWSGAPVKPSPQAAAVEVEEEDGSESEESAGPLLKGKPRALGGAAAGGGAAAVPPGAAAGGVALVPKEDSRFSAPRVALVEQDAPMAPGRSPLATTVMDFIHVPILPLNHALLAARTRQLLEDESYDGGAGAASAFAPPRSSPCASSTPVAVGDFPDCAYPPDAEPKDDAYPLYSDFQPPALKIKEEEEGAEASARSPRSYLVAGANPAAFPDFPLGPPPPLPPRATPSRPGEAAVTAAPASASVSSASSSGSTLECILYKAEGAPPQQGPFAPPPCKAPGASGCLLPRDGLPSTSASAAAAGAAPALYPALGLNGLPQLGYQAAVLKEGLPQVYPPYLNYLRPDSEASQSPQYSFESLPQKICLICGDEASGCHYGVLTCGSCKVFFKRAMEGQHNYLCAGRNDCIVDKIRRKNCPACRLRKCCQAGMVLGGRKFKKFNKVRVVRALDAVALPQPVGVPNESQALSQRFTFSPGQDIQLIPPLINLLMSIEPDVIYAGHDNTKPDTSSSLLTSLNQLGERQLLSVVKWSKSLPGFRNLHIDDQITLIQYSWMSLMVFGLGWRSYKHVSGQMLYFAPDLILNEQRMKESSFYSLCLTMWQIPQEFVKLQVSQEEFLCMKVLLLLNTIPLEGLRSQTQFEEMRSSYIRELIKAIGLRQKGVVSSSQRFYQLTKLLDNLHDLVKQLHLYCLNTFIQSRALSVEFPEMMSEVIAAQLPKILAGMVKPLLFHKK
In short: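 Agonist qHTS: compounds pinned onto 3,000 PR-UAS-bla HEK 293T cells per well in charcoal-stripped serum medium, 16hr at 37C, then beta-lactamase activity measured by LiveBLAzer FRET fluorescence after 2 hours at room temperature.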

[11] = target: Progesterone receptor (Homo sapiens) (UniProt P06401); test: qHTS assay to identify small molecule antagonists of the progesterone receptor (PR) signaling pathway (AID 1346795; active = well fitted inhibition curve with a large enough effect in the signal ratio in the repeat runs, not every such curve was filed as active; the % refers to the signal ratio; note: potency is the fitted concentration of half-maximal effect)
In short: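 Antagonist mode with agonist R5020 at 1 nM final and 16 hr incubation at 37C. Reporter was beta-lactamase driven by UAS in HEK293T (PR-UAS-bla), 2% charcoal-stripped serum; signal from LiveBLAzer FRET substrate, 2 hr at room temperature.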

[12] = qHTS assay to identify small molecule antagonists of the progesterone receptor (PR) signaling pathway - cell viability counter screen (AID 1346798); note: series mostly up to about 92 µM; nearly all actives have a fitted effect of over 50% in size
In short: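 Cytotoxicity read as CellTiter-Glo luminescence (30 min, room temperature) in the same wells as the beta-lactamase readout. HEK293T PR-UAS-bla cells in charcoal-stripped 2% FBS received compound and R5020, then 16 h at 37C, 5% CO2.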

[13] = qHTS assay to identify small molecule agonists of the progesterone receptor (PR) signaling pathway - cell viability counter screen (AID 1346799; calls by dose curve; note: nearly all actives have a fitted effect of over 45% in size)
In short: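 Cytotoxicity measured by CellTiter-Glo luminescence (30 min, RT) in the same wells as the PR beta-lactamase agonist read. Those HEK293T cells had 16 h compound treatment at 37 C in 2% charcoal-stripped FBS medium.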

[14] = qHTS assay to identify small molecule antagonists of the TGF-beta/Smad signaling pathway - cell viability counter screen (AID 1346824); note: nearly all actives have a fitted effect of over 50% in size
In short: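 SBE-bla HEK 293T cells were plated overnight at 37 C, then given compounds in DMSO plus TGF-beta1 (added as 0.25 ng/mL solution) for 5 hr. After the bla read, CellTiter-Glo was added to the same wells and luminescence read after 30 min at room temperature.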

[15] = qHTS assay to identify small molecule agonists of the TGF-beta/Smad signaling pathway - cell viability counter screen (AID 1346829); note: top concentration of the series differs between compounds; nearly all actives have a fitted effect of over 45% in size
In short: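 Tox21 qHTS format: SBE-bla HEK 293T cells treated with DMSO-dissolved compounds for 5 hr; CellTiter-Glo luminescence after 30 min at room temperature.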

[16] = qHTS assay to identify small molecule agonists of the TGF-beta/Smad signaling pathway (AID 1346859; active = well fitted activation curve with a large enough effect in the signal ratio in the repeat runs, not every such curve was filed as active; the % refers to the signal ratio; note: series mostly up to about 77 µM)
In short: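 Fluorescence (ex 405 nm; em 460 and 530 nm) was read 2 h after LiveBLAzer FRET substrate at RT. The preceding compound treatment of overnight-plated SBE-bla HEK293T cells lasted 5 h at 37 C.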

[17] = target: Thyrotropin-releasing hormone receptor (Homo sapiens) (UniProt P34981); test: qHTS assay to identify small molecule antagonists of the thyrotropin-releasing hormone receptor (TRHR) signaling pathway (AID 1346877; active = well fitted inhibition curve with a large enough effect in the repeat runs, not every such curve was filed as active; note: series mostly up to about 51 µM)
Chain of Thyrotropin-releasing hormone receptor (Homo sapiens) (P34981 whole entry, looked up): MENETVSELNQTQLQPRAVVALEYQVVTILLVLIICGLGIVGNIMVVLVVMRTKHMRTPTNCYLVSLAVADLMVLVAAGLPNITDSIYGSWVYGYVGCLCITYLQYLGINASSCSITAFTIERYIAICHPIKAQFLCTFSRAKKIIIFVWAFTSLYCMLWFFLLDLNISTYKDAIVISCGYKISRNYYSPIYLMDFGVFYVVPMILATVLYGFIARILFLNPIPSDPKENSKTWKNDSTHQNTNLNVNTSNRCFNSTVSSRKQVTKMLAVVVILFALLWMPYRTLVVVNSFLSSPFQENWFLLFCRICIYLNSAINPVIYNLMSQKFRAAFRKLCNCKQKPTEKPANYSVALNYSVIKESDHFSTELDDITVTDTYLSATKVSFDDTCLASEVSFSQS
In short: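 Kinetic fluorescence (3 min, 1 s resolution) following stimulation with TRH at 1 nM final; HEK293 cells bearing human TRHR; 5 min compound preincubation at RT; concentration-response over 15 points, triplicates.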

[18] = qHTS assay to identify small molecule antagonists of the sonic hedgehog signaling (Shh) pathway (AID 1259369; calls by dose curve; note: nearly all actives have a fitted effect of over 45% in size)
In short: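 Stable Gli1-Luc reporter NIH/3T3 clone; quantitative HTS in stimulated mode with conditioned medium. Luminescence measured after 24hr compound treatment at 37 C.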

[19] = qHTS assay to identify small molecule agonists of the estrogen receptor alpha (ER-alpha) signaling pathway in the presence of an antagonist - cell viability counter screen (AID 1259386);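 note: cells exposed to compounds for 22 h at 37 °C before the viability read; nearly all actives have a fitted effect of over 30% in size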; note: potency is the fitted concentration of half-maximal effect
In short: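 In this counter screen, compound effects on VM7Luc4E2 viability were tested in the presence of the antagonist ICI-182,780 at 10.0nM final. Compounds were dosed at 15 concentrations, exposure lasted 22hr, and the CellTiter-Fluor signal was read.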

[20] = target: Androgen receptor (Homo sapiens) (UniProt P10275); test: qHTS assay to identify small molecule agonists of the androgen receptor (AR) signaling pathway in the presence of an antagonist (AID 1259381; calls by dose curve; note: nearly all actives have a fitted effect of over 15% in size)
Chain of Androgen receptor (Homo sapiens) (P10275 whole entry, looked up): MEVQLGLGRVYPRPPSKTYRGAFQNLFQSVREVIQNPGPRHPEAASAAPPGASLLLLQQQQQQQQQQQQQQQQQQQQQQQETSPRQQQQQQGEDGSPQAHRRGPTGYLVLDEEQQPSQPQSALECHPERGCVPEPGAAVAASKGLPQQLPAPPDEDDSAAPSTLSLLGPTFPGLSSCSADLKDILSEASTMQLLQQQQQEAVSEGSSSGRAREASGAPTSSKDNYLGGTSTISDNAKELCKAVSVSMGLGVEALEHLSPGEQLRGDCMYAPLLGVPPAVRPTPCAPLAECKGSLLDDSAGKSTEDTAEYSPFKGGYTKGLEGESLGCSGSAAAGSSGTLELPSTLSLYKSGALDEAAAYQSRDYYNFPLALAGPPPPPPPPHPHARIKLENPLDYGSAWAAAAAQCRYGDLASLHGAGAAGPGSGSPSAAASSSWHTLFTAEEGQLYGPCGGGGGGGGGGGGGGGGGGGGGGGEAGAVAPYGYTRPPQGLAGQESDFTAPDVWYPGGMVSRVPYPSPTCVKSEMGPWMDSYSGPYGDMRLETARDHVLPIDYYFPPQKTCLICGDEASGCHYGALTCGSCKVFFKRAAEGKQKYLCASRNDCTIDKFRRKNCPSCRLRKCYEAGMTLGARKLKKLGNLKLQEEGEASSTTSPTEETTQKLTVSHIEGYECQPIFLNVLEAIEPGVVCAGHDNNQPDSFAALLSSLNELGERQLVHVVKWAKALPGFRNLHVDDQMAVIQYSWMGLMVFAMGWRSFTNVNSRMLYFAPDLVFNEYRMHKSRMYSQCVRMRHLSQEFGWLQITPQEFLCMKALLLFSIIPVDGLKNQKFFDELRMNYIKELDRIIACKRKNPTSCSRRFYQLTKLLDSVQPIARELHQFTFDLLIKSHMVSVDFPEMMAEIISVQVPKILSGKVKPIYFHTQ
In short: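 Reporter-gene luminescence from MDA-kb2 cells exposed 16hr at 37C (0% CO2) to 15-point compound titrations with 3.0uM final nilutamide as AR antagonist.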

| Compound | Potency [1] | Potency [2] | Potency [3] | Potency [4] | Potency [5] | Potency [6] | Potency [7] | outcome [8] | Potency [9] | Potency [10] | Potency [11] | Potency [12] | Potency [13] | Potency [14] | Potency [15] | outcome [16] | Potency [17] | Potency [18] | Potency [19] | Potency [20] |
| --- | --- | --- | --- | --- | --- | --- | --- | --- | --- | --- | --- | --- | --- | --- | --- | --- | --- | --- | --- | --- |
| COc1cc(CC(C)N)cc2c1OCO2 (stereo not given) | inactive | inactive | inactive | inactive | inactive | inactive | inactive | inactive | inactive | inactive | inactive | inactive | inactive | inactive | inactive | inactive | inactive |  |  |  |
| O=S1OC[C@@H]2[C@H](CO1)[C@]1(Cl)C(Cl)=C(Cl)[C@@]2(Cl)C1(Cl)Cl (stereo not given in full) | inactive |  |  | inactive | inactive |  | inactive | inactive | inactive | inactive | 30.6 µM (active) | inactive | inactive | inactive |  | inactive |  | inactive | inactive |  |
| CCCN(CCC)c1c([N+](=O)[O-])cc(S(C)(=O)=O)cc1[N+](=O)[O-] | inactive | inactive |  | inactive | inactive | inactive | inactive |  |  | inactive |  | inactive | inactive | inactive |  | inactive |  |  | inactive |  |
| Clc1ccc(C(OCCN2CCCCC2)c2ccccc2)cc1 (stereo not given) | inactive | inactive | inactive |  | 18.8 µM (active) | inactive | inactive | inactive | inactive | inactive |  | inactive |  | inactive | inactive |  | inactive |  |  |  |
| COC(C)(C)CCC[C@H](C)C/C=C/C(C)=C/C(=O)OC(C)C | inactive | inactive | inactive | inactive | inactive | inactive |  | inactive | inactive | inactive | inactive | inactive |  | inactive | inactive | inactive | inactive |  | inactive |  |
| NC(=O)CI | inactive | inactive | inactive | inactive | inactive |  | inactive | inactive |  |  | inactive | inactive | inactive | inactive | inactive | inactive |  |  |  |  |
| CC(C)N(CCC(C(N)=O)(c1ccccc1)c1ccccn1)C(C)C (stereo not given) | inactive | inactive | inactive | inactive | inactive | inactive |  | inactive | inactive |  | inactive | inactive | inactive | inactive | inactive |  |  |  |  |  |
| O=C(Nc1ccccc1)Nc1cnns1 | inactive | inactive |  | inactive |  |  | inactive | inactive | inactive |  |  |  |  | inactive | inactive | inactive | inactive |  | inactive |  |
| CC(O)(CS(=O)(=O)c1ccc(F)cc1)C(=O)Nc1ccc(C#N)c(C(F)(F)F)c1 (stereo not given) | inactive | inactive |  | inactive | 31.8 µM (active) | 28.3 µM (active) | inactive |  |  |  |  | inactive |  | inactive |  | inactive | inactive |  | inactive |  |
| Cc1c(F)c(F)c(COC(=O)C2C(/C=C(\Cl)C(F)(F)F)C2(C)C)c(F)c1F (stereo not given) | inactive | inactive | inactive | inactive |  | inactive | inactive | inactive | inactive |  |  | inactive | inactive |  | inactive |  | inactive |  | inactive |  |
| Oc1ccc(Cl)c(Cl)c1Cl | inactive | inactive | inactive | inactive |  | inactive |  | inactive | inactive | inactive |  |  |  | inactive | inactive | inactive | inactive |  | inactive |  |
| CN1C[C@H](CNC(=O)OCc2ccccc2)C[C@@H]2c3cccc4c3c(cn4C)C[C@H]21 | inactive | inactive |  | inactive |  |  | inactive | inactive |  |  | inactive |  |  | inactive | inactive | inactive | inactive |  | inactive |  |
| CCCCCCC#N | inactive | inactive | inactive | inactive | inactive |  | inactive | inactive | inactive | inactive | inactive | inactive |  | inactive | inactive | inactive | inactive |  | inactive |  |
| COc1nn(C(=O)NS(=O)(=O)c2ccccc2OC(F)(F)F)c(=O)n1C | inactive | inactive | inactive | inactive | inactive | inactive |  | inactive | inactive |  |  | inactive |  | inactive | inactive | inactive | inactive |  |  |  |
| Nc1ccc([N+](=O)[O-])cc1[N+](=O)[O-] | inactive | inactive | inactive |  | inactive | inactive | inactive | inactive | inactive |  |  | inactive | inactive | inactive | inactive | inactive |  |  | 53.1 µM (active) | inactive |
| Cn1sc(Cl)cc1=O | inactive | inactive | inactive | inactive | inactive |  | inactive | inactive | inactive | inactive | inactive | inactive |  | inactive | inactive |  | inactive |  | inactive |  |
| O=Cc1ccc2c(c1)OCO2 | inactive | inactive | inactive | inactive | inactive |  |  | inactive | inactive | inactive | inactive | inactive | inactive | inactive | inactive | inactive | inactive |  | inactive |  |
| CCCC(Cn1cncn1)c1ccc(Cl)cc1Cl (stereo not given) | inactive | inactive |  | inactive |  | inactive |  | inactive |  | inactive |  |  |  | inactive |  |  | inactive |  | inactive |  |
| CCOP(=S)(OCC)SCn1nnc2ccccc2c1=O | inactive | inactive | 68.6 µM (active) |  | inactive | inactive | inactive | inactive | inactive |  | 27.3 µM (active) |  |  | inactive |  | inactive | inactive |  |  |  |
| C(=NC1CCCCC1)=NC1CCCCC1 | inactive | inactive |  | 2.45 µM (active) and 4.86 µM (active) | inactive | inactive | inactive | inactive | inactive | inactive | inactive |  |  | inactive |  |  |  |  | inactive |  |

Reference: PubChem BioAssay (Tox21)
